Experiment [1] can be described thus: qHTS assay to identify small molecule antagonists of the retinoid acid receptor (RAR) signaling pathway - cell viability counter screen (AID 1159551). Note: nearly all actives have a fitted effect of over 35% in size. In short, it runs like this:
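Luminescent ATP quantitation (CellTiter-Glo) gave cell viability in C3RL4 cells exposed to test chemicals for 6 h at 37 C alongside 1 uM final retinol.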

Experiment [2] can be described thus: qHTS assay to identify small molecule antagonists of the retinoic acid receptor (RAR) signaling pathway (AID 1159552; note: nearly all actives have a fitted effect of over 50% in size). In short, it runs like this:
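Cells of the C3RL4 line were seeded, incubated overnight, then dosed with compounds in DMSO followed immediately by retinol (1 uM final). Six hours later luciferase detection reagent went in; signal was measured after 30 min at RT.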
On the technique in general: qHTS replaces the single test concentration by a dilution series.

Experiment [3] in a line: qHTS assay to identify small molecule agonists of the retinoic acid receptor (RAR) signaling pathway (AID 1159553). Note: potency is the fitted concentration of half-maximal effect. An outline of the steps: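 Luminescence from a RARE-driven luciferase reporter in C3RL4 cells served as the read-out, measured after 30 min with detection reagent at room temperature. Compounds in DMSO were applied for 6 hr at 37 C following overnight seeding.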

Experiment [4] in a line: qHTS assay to identify small molecule antagonists of the estrogen related receptor (ERR) signaling pathway from Tox21 library - cell viability counter screen (AID 1224834). Note: nearly all actives have a fitted effect of over 30% in size. An outline of the steps: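 Fluorescence from CellTiter-Fluor gives the viability read-out, taken 30 min after reagent addition. Before that, ERR cells seeded 6 h earlier were incubated with compounds for 17.5 h at 37 C.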

The target of experiment [5] is Luciferin 4-monooxygenase (Photinus pyralis) (UniProt P08659). Kind of experiment: qHTS assay to identify small molecule inhibitors of firefly luciferase (AID 1224835). Note: nearly all actives have a fitted effect of over 25% in size. Note: potency is the fitted concentration of half-maximal effect. In short, it runs like this:
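Biochemical qHTS: compounds run as interplate titrations against purified firefly enzyme, with D-luciferin and ATP each at its KM concentration. Light output recorded by CCD imaging.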

Experiment [6] in a line: qHTS assay to identify small molecule agonists of the constitutive androstane receptor (CAR) signaling pathway - cell viability counter screen (AID 1224836). Note: nearly all actives have a fitted effect of over 45% in size. Note: potency is the fitted concentration of half-maximal effect. An outline of the steps:
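HepG2-CYP2B6-hCAR, 2500 cells/well, 4 h pre-incubation; cpd 15 conc + PK11195 0.75 uM final; 23 h, 37 C/5% CO2; CellTiter-Fluor, fluorescence.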

Experiment [7] is described as follows: qHTS assay to identify small molecule antagonists of the constitutive androstane receptor (CAR) signaling pathway - cell viability counter screen (AID 1224837). Note: series mostly up to about 92 µM; nearly all actives have a fitted effect of over 45% in size. In short, it runs like this:
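HepG2-CYP2B6-hCAR cells, 2500/well, 4 hr pre-incubation; compound titration, 15 conc.; CITCO 50 nM final; 23 hr, 37 C/5% CO2; CellTiter-Fluor, fluorescence intensity.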

Experiment [8] has as its target Nuclear receptor subfamily 1 group I member 3 (Homo sapiens) (UniProt Q14994). Kind of experiment: qHTS assay to identify small molecule antagonists of the constitutive androstane receptor (CAR) signaling pathway (AID 1224838).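 Note: HepG2 cells stably expressing hCAR with CYP2B6 luciferase reporter stimulated by CITCO; nearly all actives have a fitted effect of over 40% in size.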 Note: potency is the fitted concentration of half-maximal effect. An outline of the steps: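 HepG2-CYP2B6-hCAR cells; 4 h pre-incubation; cpd (15 conc) + CITCO 50 nM final; 24 h, 37 C/5% CO2; ONE-Glo, luminescence.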

Experiment [9] has the same target. In words: qHTS assay to identify small molecule agonists of the constitutive androstane receptor (CAR) signaling pathway (AID 1224839). Note: nearly all actives have a fitted effect of over 15% in size. Note: potency is the fitted concentration of half-maximal effect. In short, it runs like this: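 HepG2-CYP2B6-hCAR cells, 2500/well, 4 h pre-incubation; compounds 15 conc.; PK11195 0.75 uM final; 24 h, 37 C/5% CO2; ONE-Glo luciferase read.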
Experiment [10] is described as follows: qHTS assay to identify small molecule antagonists of the estrogen related receptor signaling pathway with the pleiotropic PPARgamma coactivator (PGC) from Tox21 10K library - cell viability counter screen (AID 1224840; active = well fitted cell-killing curve with a large enough effect in the repeat runs, not every such curve was filed as active; note: nearly all actives have a fitted effect of over 40% in size; note: potency is the fitted concentration of half-maximal effect). An outline of the steps:
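PGC/ERR cells, 2,000/well; 6 h pre-incubation 37 C/5% CO2; cpd in DMSO via pin tool; 17.5 h 37 C; CellTiter-Fluor, 30 min; fluorescence.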

A short description of experiment [11]: qHTS assay to identify small molecule antagonists of the estrogen related receptor signaling pathway with the pleiotropic PPARgamma coactivator (PGC) from Tox21 10K library (AID 1224841; call rule not given here; note: actives are mostly falling curves and most rising ones were filed inactive; nearly all actives have a fitted effect of over 50% in size; note: potency is the fitted concentration of half-maximal effect). An outline of the steps:
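PGC/ERR cell line, 2,000 cells/well; 6 h pre-incubation 37 C/5% CO2; compounds (DMSO) pinned in; 18 h, 37 C; One-Glo, 30 min RT; luminescence.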

Experiment [12] is described as follows: qHTS assay to identify small molecule agonists of the estrogen related receptor signaling pathway with the pleiotropic PPARgamma coactivator (PGC) from Tox21 10K library (AID 1224842). Note: nearly all actives have a fitted effect of over 15% in size. An outline of the steps:
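PGC/ERR reporter cell line, 2,000 cells per well, incubated 6 h at 37 C before 23 nL compound in DMSO was added. After 18 h at 37 C, One-Glo luminescence read following 30 min at room temperature.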

In experiment [13] the target is Thyrotropin receptor (Homo sapiens) (UniProt P16473). Kind of experiment: qHTS assay to identify small molecule agonists of the thyroid stimulating hormone receptor (TSHR) signaling pathway (AID 1224843; calls by dose curve; note: nearly all actives have a fitted effect of over 45% in size). In short, it runs like this:
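TSHR-HEK293 cells in agonist mode, 30 min room-temperature step, then cAMP measured by competitive HTRF (cAMP-d2 with anti-cAMP cryptate) after 1 h at room temperature. Tested at 15 concentrations in triplicate.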

The nature of experiment [14]: qHTS assay to identify small molecule agonists of the RXR signaling pathway - cell viability counter screen (AID 1159529).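 Note: HEK 293T cells carrying an RXR-alpha UAS beta-lactamase reporter; series mostly up to about 77 µM; nearly all actives have a fitted effect of over 50% in size.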 An outline of the steps:
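HEK 293T RXRa-bla cells, 2% CS-FBS; 5 h settle; cpd 16 h 37 C, 5% CO2; CellTiter-Glo 30 min RT, luminescence. Tetraoctyl ammonium bromide as positive control.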

Experiment [15] in a line: qHTS assay to identify small molecule antagonists of the estrogen related receptor (ERR) signaling pathway - cell viability counter screen (AID 1224818).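 Note: series mostly up to about 46 µM; viability measured after 17.5 h of compound exposure.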 An outline of the steps:
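Multiplexed counter screen to separate cytotoxic compounds from true ERR modulators. ERR cells received DMSO-dissolved compounds after a 6 h pre-incubation, were exposed 17.5 h at 37 C, then assayed with CellTiter-Fluor fluorescence.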

Experiment [16] in a line: qHTS assay to identify small molecule antagonists of the estrogen related receptor (ERR) signaling pathway (AID 1224819;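 note: luminescence from an ERR-driven luciferase reporter measured with One-Glo reagent; series mostly up to about 46 µM; nearly all actives have a fitted effect of over 50% in size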). An outline of the steps:
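Seed ERR cells 2,000/well; rest 6 h at 37 C/5% CO2; pin compounds in DMSO; incubate 18 h at 37 C; add One-Glo; wait 30 min at room temperature; measure luminescence.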

A short description of experiment [17]: qHTS assay to identify small molecule agonists of the estrogen related receptor (ERR) signaling pathway (AID 1224820). An outline of the steps: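 Cells: ERR line from NTP, 2,000/well. Pre-incubation 6 h, 37 C/5% CO2. Compound (DMSO) pin transfer, 18 h 37 C. One-Glo, 30 min RT, luminescence.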
For experiment [18], the system named is estrogen-related receptor alpha (ERRalpha) with PGC-1alpha coactivator, human. Kind of experiment: qHTS assay to identify small molecule antagonists of the estrogen related receptor signaling pathway with the pleiotropic PPARgamma coactivator (PGC) (AID 1224821; calls by dose curve). An outline of the steps: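 Luminescent read-out (One-Glo, 30 min at room temperature) following 18 h treatment of PGC/ERR cells at 37 C with compounds delivered in DMSO. Cells had settled 6 h at 37 C/5% CO2 before dosing.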

Experiment [19] can be described thus: qHTS assay to identify small molecule antagonists of the estrogen related receptor signaling pathway with the pleiotropic PPARgamma coactivator (PGC) cell viability counter screen (AID 1224822; note: series mostly up to about 46 µM). An outline of the steps:
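Cells: PGC/ERR, 2,000/well, 1536-well format. Pre-incubation 6 h, 37 C/5% CO2. Compound exposure 17.5 h, 37 C. Detection: CellTiter-Fluor, 30 min, fluorescence.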

Experiment [20] is described as follows: qHTS assay to identify small molecule agonists of the estrogen related receptor signaling pathway with the pleiotropic PPARgamma coactivator (PGC) (AID 1224823). In short, it runs like this: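 Steps: plate PGC/ERR cells at 2,000 cells/well; incubate 6 h, 37 C/5% CO2; pin-transfer compounds (DMSO); incubate 18 h, 37 C; add One-Glo; 30 min RT; read luminescence.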

Values joined by “and” are separate entries in the source; they are usually repeats but may differ in a detail not shown here. Identical values can stand only once. Results filed as inconclusive are left out. The source holds several records for some structures; these can differ, active in one and inactive in another. Active and inactive are the calls of the source. Unless noted, calls come from the whole dose curve; as a rule, active = well fitted curve in the direction sought with a large enough effect in the repeat runs; inconclusive = weak or mixed curves; inactive = no such curve, though single readings can be large; an effect the other way counts as inactive or inconclusive.

Results on 11 compounds are retold here after PubChem BioAssay (Tox21).

Chain of Luciferin 4-monooxygenase (Photinus pyralis) (P08659 whole entry, looked up): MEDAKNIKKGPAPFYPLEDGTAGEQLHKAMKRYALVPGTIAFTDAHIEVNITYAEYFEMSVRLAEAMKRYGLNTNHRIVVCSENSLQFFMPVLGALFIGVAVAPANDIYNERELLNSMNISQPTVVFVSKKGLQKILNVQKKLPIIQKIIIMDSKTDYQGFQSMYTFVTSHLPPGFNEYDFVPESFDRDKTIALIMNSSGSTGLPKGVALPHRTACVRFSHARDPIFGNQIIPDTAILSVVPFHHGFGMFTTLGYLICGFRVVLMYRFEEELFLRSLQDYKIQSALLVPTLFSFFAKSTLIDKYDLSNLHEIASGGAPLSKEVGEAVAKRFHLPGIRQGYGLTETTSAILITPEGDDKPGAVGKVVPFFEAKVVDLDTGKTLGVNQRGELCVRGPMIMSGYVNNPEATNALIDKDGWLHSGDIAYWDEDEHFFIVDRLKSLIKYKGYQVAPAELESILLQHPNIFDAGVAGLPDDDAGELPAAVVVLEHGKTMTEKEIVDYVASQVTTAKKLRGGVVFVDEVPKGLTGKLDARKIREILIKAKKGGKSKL
Chain of Nuclear receptor subfamily 1 group I member 3 (Homo sapiens) (Q14994 whole entry, looked up): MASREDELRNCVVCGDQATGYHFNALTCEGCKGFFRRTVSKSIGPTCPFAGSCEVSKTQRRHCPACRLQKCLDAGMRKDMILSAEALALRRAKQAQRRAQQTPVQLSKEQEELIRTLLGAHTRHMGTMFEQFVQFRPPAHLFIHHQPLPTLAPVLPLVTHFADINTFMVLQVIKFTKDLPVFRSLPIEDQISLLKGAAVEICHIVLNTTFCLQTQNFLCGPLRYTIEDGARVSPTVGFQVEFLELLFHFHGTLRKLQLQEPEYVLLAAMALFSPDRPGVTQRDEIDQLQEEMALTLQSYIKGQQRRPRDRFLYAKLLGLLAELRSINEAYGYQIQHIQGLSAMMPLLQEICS
Chain of Thyrotropin receptor (Homo sapiens) (P16473 whole entry, looked up): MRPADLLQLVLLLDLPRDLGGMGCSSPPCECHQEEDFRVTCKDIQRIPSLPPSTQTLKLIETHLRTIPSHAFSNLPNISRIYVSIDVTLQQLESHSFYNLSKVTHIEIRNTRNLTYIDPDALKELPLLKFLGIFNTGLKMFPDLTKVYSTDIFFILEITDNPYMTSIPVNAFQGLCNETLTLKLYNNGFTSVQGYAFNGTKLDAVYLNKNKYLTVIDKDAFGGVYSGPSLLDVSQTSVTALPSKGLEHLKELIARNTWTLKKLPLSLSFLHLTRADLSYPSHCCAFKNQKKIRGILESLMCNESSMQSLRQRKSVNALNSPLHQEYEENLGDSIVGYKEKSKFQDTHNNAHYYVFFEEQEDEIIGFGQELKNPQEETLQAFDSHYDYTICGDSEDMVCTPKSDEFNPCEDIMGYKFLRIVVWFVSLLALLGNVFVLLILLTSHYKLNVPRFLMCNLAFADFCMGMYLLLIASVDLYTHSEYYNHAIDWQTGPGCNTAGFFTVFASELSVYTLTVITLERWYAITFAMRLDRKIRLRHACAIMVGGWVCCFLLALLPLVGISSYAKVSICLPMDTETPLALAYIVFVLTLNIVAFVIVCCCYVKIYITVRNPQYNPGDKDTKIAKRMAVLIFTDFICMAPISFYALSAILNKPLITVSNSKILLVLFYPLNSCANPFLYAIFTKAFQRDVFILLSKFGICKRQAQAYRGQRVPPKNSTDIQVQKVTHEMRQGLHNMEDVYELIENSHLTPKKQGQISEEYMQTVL

With `CCC(C)CO` (configuration not stated), the Potency entry in [1], in [2], in [3], in experiment [4], in experiment [5] and in [6] was “inactive” each time. The Potency result in experiment [7], in experiment [8], in experiment [9], in [10], in experiment [11] and in experiment [12] was “inactive” throughout. Moreover, the Potency entry in experiment [13] is “inactive”.

Regarding `CC(C)=CCC/C(C)=C\CO`, the Potency result in experiment [14], in experiment [1], in [5], in experiment [6], in [7] and in experiment [10] was “inactive” each time. Moreover, the Potency entry in experiment [13] was “inactive”.

On to `C[Si](C)(C)O[Si](C)(C)C`, for which the Potency result in experiment [14], in experiment [1], in [2], in [3], in [5] and in [6] was “inactive” each time. The Potency result in experiment [7], in experiment [10] and in experiment [13] was “inactive” each time.

Consider `Cc1c(OCC(F)(F)F)ccnc1CS(=O)c1nc2ccccc2[nH]1` (configuration not stated), for which the Potency entry in [1], in experiment [2], in [15], in [16], in [18] and in experiment [19] was “inactive” in each case. Besides, the Potency entry in [4], in experiment [6], in experiment [7], in experiment [8], in experiment [10] and in [11] was “inactive” each time. Moreover, the Potency entry in [13] is “inactive”. Further, the Potency in experiment [3] was 34.4 µM (active) and 26.6 µM (active); in [5], 35.6 µM (active) and inactive; in experiment [9], 30.6 µM (active) and 11.9 µM (active). Further, the result in [17] and in experiment [20] was inactive.

As to `CCCCC(CC)COCC1CO1` (configuration not stated), the Potency entry in [1], in experiment [2], in experiment [3], in experiment [4], in experiment [5] and in experiment [6] was “inactive” in each case. Also, the Potency entry in experiment [7], in experiment [8], in experiment [9], in [10], in experiment [11] and in [12] was “inactive” each time. In addition, in experiment [13], the Potency entry is “inactive”.

With `OC(CCl)CCl`, the Potency entry in experiment [14], in [1], in experiment [5], in [6], in [7] and in [8] was “inactive” throughout. For the same compound, the Potency result in experiment [9], in experiment [10] and in [13] was “inactive” in each case.

Turning to `Nc1ccc(S(=O)(=O)Nc2cnc3ccccc3n2)cc1`, the Potency entry in experiment [14], in experiment [1], in experiment [4], in experiment [5], in [6] and in experiment [7] was “inactive” each time. Also, the Potency result in experiment [8], in [10] and in experiment [13] was “inactive” each time.

As for `CC(C)(C)NC(=O)[C@H]1CC[C@H]2[C@@H]3CC[C@H]4NC(=O)C=C[C@]4(C)[C@H]3CC[C@]12C`, the Potency result in experiment [1], in experiment [2], in [3], in experiment [4], in [5] and in [6] was “inactive” in each case. Further, the Potency result in [7], in experiment [8], in [9] and in [10] was “inactive” each time.

As to `Cc1ccc(C(=O)c2cc(O)c(O)c([N+](=O)[O-])c2)cc1`, the Potency result in experiment [1], in experiment [8], in experiment [12] and in experiment [13] was “inactive” each time. Further, the Potency in [5] was 63.3 µM (active) and 34.7 µM (active); in experiment [6], 43.3 µM (active); in experiment [10], 43.3 µM (active) and inactive; in experiment [11], 30.6 µM (active).

As for `CCCCC/C=C/C=C/C=O`, the Potency entry in [1], in experiment [5], in experiment [6], in experiment [7], in experiment [8] and in experiment [9] was “inactive” in each case. The Potency entry in experiment [10], in experiment [12] and in experiment [13] was “inactive” throughout. Moreover, the Potency entry in experiment [11] is “inactive and 54.5 µM (active)”.

Consider `S=C(NC1CCCCC1)NC1CCCCC1`, for which the Potency result in [1], in [2], in experiment [5], in [6], in experiment [7] and in experiment [9] was “inactive” throughout. Further, the Potency entry in [12] and in [13] was “inactive” in each case. Also, the Potency in experiment [3] is 9.5 µM (active) and 9.69 µM (active); in experiment [8] it was 13.4 µM (active) and 8.63 µM (active); in experiment [11] it was 23.9 µM (active) and 21.7 µM (active).
